According to article PMC4336329 (PLoS ONE, 2015):
The whole screen tested about 310,000 compounds, of which about 14,000 (4.5%) showed an effect of 50% or more. Effects have a minus sign here. This excerpt belongs to a sample that is enriched for strong results.

target: human ether-à-go-go-related gene (hERG) potassium channel (human, UniProt Q12809); experiment: primary screen, population patch clamp on CHO cells stably expressing hERG; higher = less effect of the substance
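Also: peak tail current of the secondary pulse compared with the same well before compound.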

Chain of human ether-à-go-go-related gene (hERG) potassium channel (Q12809 whole entry, looked up): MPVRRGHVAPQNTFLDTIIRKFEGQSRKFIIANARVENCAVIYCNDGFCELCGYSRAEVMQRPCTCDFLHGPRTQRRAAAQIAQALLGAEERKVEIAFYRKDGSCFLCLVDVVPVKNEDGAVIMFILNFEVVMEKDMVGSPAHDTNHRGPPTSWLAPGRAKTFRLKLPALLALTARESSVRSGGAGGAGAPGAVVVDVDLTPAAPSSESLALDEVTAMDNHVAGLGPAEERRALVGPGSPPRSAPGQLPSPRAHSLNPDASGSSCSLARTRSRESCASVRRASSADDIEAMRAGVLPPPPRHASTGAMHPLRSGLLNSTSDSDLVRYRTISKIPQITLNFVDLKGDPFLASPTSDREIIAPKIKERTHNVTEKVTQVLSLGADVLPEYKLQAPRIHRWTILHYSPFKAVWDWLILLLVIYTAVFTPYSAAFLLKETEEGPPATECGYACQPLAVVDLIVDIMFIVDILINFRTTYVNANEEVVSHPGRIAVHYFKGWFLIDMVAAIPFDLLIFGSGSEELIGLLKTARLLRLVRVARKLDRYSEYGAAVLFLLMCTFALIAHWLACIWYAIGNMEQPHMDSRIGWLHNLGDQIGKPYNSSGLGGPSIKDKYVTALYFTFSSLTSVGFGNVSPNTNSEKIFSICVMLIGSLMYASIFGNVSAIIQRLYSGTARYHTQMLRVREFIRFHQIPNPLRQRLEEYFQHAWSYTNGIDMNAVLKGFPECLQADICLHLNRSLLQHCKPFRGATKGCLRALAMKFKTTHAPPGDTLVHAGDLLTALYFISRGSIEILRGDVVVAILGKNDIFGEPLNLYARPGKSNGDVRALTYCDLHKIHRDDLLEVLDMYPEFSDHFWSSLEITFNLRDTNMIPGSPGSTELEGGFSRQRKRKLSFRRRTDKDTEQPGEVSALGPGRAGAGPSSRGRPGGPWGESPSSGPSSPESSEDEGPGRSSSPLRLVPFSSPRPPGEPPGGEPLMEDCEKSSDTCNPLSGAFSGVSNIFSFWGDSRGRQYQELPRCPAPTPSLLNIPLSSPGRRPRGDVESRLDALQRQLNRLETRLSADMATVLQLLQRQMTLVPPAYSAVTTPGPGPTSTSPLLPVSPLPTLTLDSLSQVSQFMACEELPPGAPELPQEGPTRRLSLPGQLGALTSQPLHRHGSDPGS

Row | SMILES | hERG current change (%, negative = inhibition) at 10uM
1 | O=C1CN(S(=O)(=O)c2cccc(Cl)c2Cl)c2ccccc2N1 | 3.58%
2 | COC(=O)c1sc2nc3c(c(-c4cccs4)c2c1N)CCCC3 | 9.57%
3 | CN(C)CCCN(C(=O)c1ccc(S(=O)(=O)N2CCCCCC2)cc1)c1nc2ccc(F)cc2s1.Cl | -73.1%
4 | COc1ccc(/C=C/C(=O)NC(=S)Nc2ccc(N3CCN(C(C)=O)CC3)cc2)cc1 | 12.2%
5 | COc1ccc(CC2(CO)CCN(S(=O)(=O)c3sccc3C)CC2)cc1 | -20.9%
6 | COC(=O)c1sc2ccccc2c1NC(=O)c1ccc(S(=O)(=O)N2CCCCC2)cc1 | 11.2%
7 | COc1ccccc1N(C(C)=O)C1SC(=O)N(c2ccccc2)C1=O (centres unmarked) | 14%
8 | Cc1ccc(S(=O)(=O)Oc2ccc(/C=N/NC(=O)c3c(Cl)cnn3C)cc2)cc1 | -8.14%
9 | Brc1cc2c(cc1/C=N/Nc1nc(N3CCCC3)nc(N3CCOCC3)n1)OCO2 | -51.3%
10 | COc1ccc2cc(C(c3nnnn3C3CCCC3)N3CCOCC3)c3nnnn3c2c1 (centres unmarked) | -51.7%
11 | CCOc1ccc(NC(=O)CN(C)C(=O)CCCc2c[nH]c3ccccc23)cc1OCC | -3.25%
12 | Cn1c(CCN2CCCCC2)nc2cc(NS(=O)(=O)c3ccc(F)cc3)ccc21 | -67.6%
13 | CC(C)(C)NC(=O)NC(=O)COC(=O)c1cccc(F)c1 | -1.01%
14 | CC(=O)OCC1(C)CN(c2ccccc2)NC1=O (centres unmarked) | 13.7%
15 | NC(=O)c1oc2ccccc2c1NC(=O)c1ccc(F)cc1 | 10.9%
16 | NC(=O)CC(NC(=O)Cc1ccc(Cl)cc1)c1ccc(N2CCC(Cc3ccccc3)CC2)c([N+](=O)[O-])c1 (centres unmarked) | 17.7%
17 | COc1ccc([C@H]2CC(=O)C=C(c3ccc(F)cc3OCc3ccccc3)C2)cc1OC | 12.1%
18 | Cc1cc(C)c(C#N)c(N2CCSCC2)n1 | 4.36%
19 | CCn1cc(CN2CCC(C(=O)Nc3cccc(-c4cscn4)c3)CC2)cn1 | -15.4%
20 | O=C(CCS(=O)(=O)c1ccccc1)N1CCN(c2cccc(C(F)(F)F)c2)CC1 | -43.1%
21 | COc1cccc(OC)c1C(=O)Nc1ccccc1N1CCCCC1 | -17.4%
22 | O=C(NCc1cccs1)C(=O)NCC1OCCCN1S(=O)(=O)c1cccs1 (centres unmarked) | -15.3%
23 | Cc1ccccc1OCc1n(CC(=O)OC2CC(C)CCC2C(C)C)c2ccccc2[n+]1C.[Cl-] (centres unmarked) | -72%
24 | CSc1ccc(/C=C/C(=O)NC(=O)c2ccccc2O)cc1 | 11.3%
25 | O=C(C1=C[C@@H](c2csc3ccccc23)C[C@@H](OCc2ccc(CO)cc2)O1)N1CCN(Cc2ccc3c(c2)OCO3)CC1 | 1.69%
26 | Cc1cc(C)c2cc(CN(CCO)C(=O)NC3CCCCC3)c(=O)[nH]c2c1 | -3.62%
27 | C=CCc1cc(OC)ccc1OCCOCCN1CCc2ccccc2C1.O=C(O)C(=O)O | -71%

Row | SMILES | hERG current change (%, negative = inhibition) at 10uM
28 | O=C1COc2ccc(C(=O)CSc3nnc(NCc4ccccc4)s3)cc2N1 | -9.48%
29 | CCn1cc(-c2cc(C(F)(F)F)n3nc(C(=O)O)cc3n2)c(C)n1 | -8.81%
30 | CNC(=O)/C(=C\c1ccc2c(c1)OCO2)NC(=O)c1ccc(Br)cc1 | -56.5%
31 | CN(C)CCN(C(=O)c1cccs1)c1nc2cc3c(cc2s1)OCCO3.Cl | -23.6%
32 | Cl.O=C(c1cc2ccccc2o1)N1CCN(Cc2ccccc2)CC1 | -32.6%
33 | O=C(CCc1ccccc1O)N/N=C/c1ccc(Sc2cccc3cccnc23)o1 | 21.8%
34 | COc1ccc(CC2(CCc3ccncc3)C(=O)NC(=O)NC2=O)cc1 | 22.5%
35 | C#CCNC(=O)C1=C[C@@H](c2coc3ccccc3c2=O)C[C@@H](OCCCCO)O1 | 1.71%
36 | COc1cccc(C2=CC(c3ccc(C)cc3)n3ncnc3N2)c1 (centres unmarked) | -52.4%
37 | COc1ccc(C(=O)NNC(=O)CN2CCC(n3nnc4cc(F)ccc43)CC2)cc1 | -18.4%
38 | CCc1cc(=O)oc2c(C)c(OCC(=O)NCCCn3ccnc3)ccc12 | -45.9%
39 | CCOC(=O)C1C(=O)C=C(/C=C/c2ccccc2)CC1c1ccc(Cl)cc1 (centres unmarked) | -0.716%
40 | Cc1cccc(C(=O)N[C@@H](C)C(=O)N2CCN(c3ncccn3)CC2)c1 | -3.21%
41 | COc1cccc(N2CCN(CC(=O)Nc3ccccc3C(=O)NCc3ccccc3)CC2)c1 | -60.9%
42 | O=C(CCNC(=O)c1ccc(Cl)cc1)Nc1cccc(S(=O)(=O)N2CCCCC2)c1 | -46%
43 | C/C(N)=C(/C#N)C(=O)CSc1nc2ccccc2c(=O)n1CCCOC(C)C | -21.2%
44 | CCOc1cccc(=O)c2c(C)n(-c3ccc(C(=O)O)cc3)c(C)c12 | 32%
45 | COc1ccc(C)cc1NS(=O)(=O)c1cccc2nonc12 | -10.7%
46 | COc1ccc(N2CCN(c3nc4c(c(=O)n(C)c(=O)n4C)n3CCCc3ccccc3)CC2)cc1 | 13.4%
47 | CCOC(=O)N1CCN(S(=O)(=O)c2ccc(C(=O)N(CCN(CC)CC)c3nc4ccc(C)cc4s3)cc2)CC1.Cl | -23.8%
48 | Cc1ccc2sc(NNC(=O)c3cc(-c4cccs4)nc4ccccc34)nc2c1C | 16.3%
49 | Cc1sc2nc(C3CCCCC3)nc(SCC(=O)N3CC(=O)Nc4ccccc43)c2c1C | 52.8%
50 | Cc1cccc(-n2c3nc(=O)[nH]c(=O)c-3cc3cc([N+](=O)[O-])ccc32)c1 | -35.1%
51 | Cc1cc(Cl)c(OCCCNC2CCCC2)c(Br)c1.O=C(O)C(=O)O | -56.9%
52 | Cc1nc2ccn(Cc3ccccc3)c(=O)c2cc1C(=O)N1CCN(c2ccc(F)cc2)CC1 | -78.5%
53 | COc1ccccc1NC(=O)CN1CC(=O)Nc2ccccc21 | 20.5%
